According to PubChem BioAssay (NCATS):
Results filed as inconclusive are left out. The source made the active and inactive calls. Calls come from the whole dose curve; as a rule, active = well fitted inhibition curve with a large enough effect; inconclusive = small, poorly fitted or top-dose-only effect; inactive = flat fitted curve, though single readings scatter.

Legend:
[1] = molecular target: Glutathione peroxidase 1 (Homo sapiens) (UniProt P07203); assay: Primary qHTS Assay for Inhibitors of Recombinant Selenoprotein Glutathione Peroxidase 1 (GPX1) (AID 1845191); note: nearly all actives have a fitted effect of over 65% in size
Glutathione peroxidase 1 (Homo sapiens), sequence (P07203 whole entry, looked up): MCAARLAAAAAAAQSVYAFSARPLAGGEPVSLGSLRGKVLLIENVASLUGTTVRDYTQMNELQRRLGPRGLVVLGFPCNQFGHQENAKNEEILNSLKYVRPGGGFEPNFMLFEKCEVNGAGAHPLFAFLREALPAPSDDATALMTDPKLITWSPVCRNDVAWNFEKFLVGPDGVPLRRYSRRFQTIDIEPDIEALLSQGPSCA
Outline: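 GR-coupled assay: compounds preincubated 30 min at room temperature with GPX1, then reaction started with CHP; final 10 nM GPX1, 1 mM GSH, 0.5 mM CHP, 0.5 mM NADPH, 100 nM GR, 0.01% BSA, pH 7.5 Tris buffer. NADPH fluorescence (340/450 nm) read at 0 and 15 min.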

[2] = molecular target: Phospholipid hydroperoxide glutathione peroxidase GPX4 (Homo sapiens) (UniProt P36969); assay: Primary qHTS Assay for Inhibitors of Recombinant Selenoprotein Glutathione Peroxidase 4 (GPX4) (AID 1845192); note: nearly all actives have a fitted effect of over 65% in size
Phospholipid hydroperoxide glutathione peroxidase GPX4 (Homo sapiens), sequence (P36969 whole entry, looked up): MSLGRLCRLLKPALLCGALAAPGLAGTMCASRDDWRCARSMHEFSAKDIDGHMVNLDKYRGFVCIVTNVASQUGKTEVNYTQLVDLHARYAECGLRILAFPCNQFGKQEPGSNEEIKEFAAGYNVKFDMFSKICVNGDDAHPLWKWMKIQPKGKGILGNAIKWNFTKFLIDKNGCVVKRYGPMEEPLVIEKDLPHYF
Outline: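 GR-coupled assay: recombinant GPX4 preincubated 30 min with compound at room temperature; final 200 nM GPX4, 1 mM GSH, 0.5 mM cumene hydroperoxide, 0.5 mM NADPH, 100 nM GR, 0.01% BSA, pH 7.5 Tris. NADPH fluorescence (340/450 nm) read at 0 and 15 min.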

[3] = molecular target: Luciferin 4-monooxygenase (Photinus pyralis) (UniProt P08659); assay: Primary firefly luciferase (FLuc) qHTS assay for identification of artifact compounds. (AID 1845220); note: nearly all actives have a fitted effect of over 60% in size
Outline: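 D-luciferin and ATP (10 uM each, final) in Tris acetate buffer pH 7.6 were incubated with compounds for 15 min at room temperature. The reaction was started with 10 nM Photinus pyralis luciferase and luminescence read after 5 min. Percent inhibition was fitted to a 4-parameter Hill equation.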

[4] = tested on: Nanoluciferase (engineered Oplophorus gracilirostris luciferase); assay: Primary Nanoluciferase (NLuc) qHTS assay for identification of artifact compounds. (AID 1845222); note: series mostly up to about 54 µM
Outline: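 Diluted conditioned medium from NLuc-expressing S16 cells treated with compounds for 15 min at room temperature, then Nano-Glo substrate added; luminescence read after 5 min. Percent inhibition versus no-enzyme and DMSO controls fitted to 4-parameter Hill equation.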

Measured: Potency

CC(C)=CCc1ccc(Oc2c(O)cc(C)cc2CO)c(C(=O)O)c1O
inactive: all assays above

NC(=O)c1ccc(OCC2NC(=O)C3CCCN3C2=O)cc1 (stereo not drawn)
inactive: all assays above

CC(C)CNC(=O)/C=C/CCCCc1ccc2c(c1)OCO2
inactive: all assays above

COC1C2=C(COC2=O)C2(C)CCCC(C)(CO)C2C1OC(=O)c1ccccc1 (stereo not drawn)
inactive: all assays above

CC1CCC2C(C)(C)C(O)CCC2(C)C12Cc1c(O)cc3c(c1O2)CN=C3N (stereo not drawn)
inactive: all assays above

C[C@@H]1O[C@@H](O[C@H]2[C@H](OC(C#N)c3ccc(O)cc3)O[C@H](CO)[C@@H](O)[C@@H]2O)[C@H](O)[C@H](O)[C@H]1O (stereo partly drawn)
inactive: all assays above

CC(C)CC(=O)n1cc(C(N)=O)c(=O)cc1C(O)c1ccccc1 (stereo not drawn)
inactive: all assays above

C[C@@H]1C[C@H](O[C@@H]2O[C@H](CO[C@@H]3OC[C@](O)(CO)[C@H]3O)[C@@H](O)[C@H](O)[C@H]2O)CC(C)(C)[C@H]1/C=C/[C@@H](C)O
inactive: all assays above

CC(=O)NC(C(=O)OC1CCC(C)(C)C2CC=C3C(=O)OCC3(O)C12C)C(C)C (stereo not drawn)
inactive: all assays above

O=C1[C@H](O[C@@H]2O[C@H](CO)[C@@H](O)[C@H](O)[C@H]2O)Oc2ccccc2N1O
inactive: all assays above

COC1=CC(=O)C[C@@H](C)[C@]12Oc1cc(OC)cc(OC)c1C2=O
inactive: all assays above

C=CCc1ccc(O[C@@H]2O[C@H](CO[C@@H]3O[C@@H](C)[C@H](O)[C@@H](O)[C@H]3O)[C@@H](O)[C@H](O)[C@H]2O)cc1
inactive: all assays above

CC1(C)CC2C(C1)C1(C)CCC13OC3(CO)C2O (stereo not drawn)
inactive: all assays above

COc1cc(/C=C/CO)ccc1O[C@@H]1O[C@H](CO)[C@@H](O)[C@H](O)[C@H]1O
inactive: all assays above

CNC(=O)COC(=O)NCCC1CCN(c2cccc(C)n2)CC1
inactive: all assays above

C[C@@H]1C(=O)O[C@H]2CC34[C@H]5C[C@@H](C(C)(C)C)C36[C@@H](OC(=O)[C@@H]6O)OC4(C(=O)O5)[C@]21O (stereo partly drawn)
inactive: all assays above

COc1ccc2c(c1O)OC[C@H]1c3ccc(O)cc3O[C@@H]21
inactive: all assays above

CC(=O)OC[C@]1(O)[C@H]2[C@H](OC(=O)CC(C)C)OC=C(CO[C@@H]3O[C@H](CO)[C@@H](O)[C@H](O)[C@H]3O)[C@H]2C[C@@H]1O
inactive: all assays above

CC1=C2C=C(CO)C(CO)CCC2(C)CCC1=O (stereo not drawn)
inactive: all assays above

CC1CCC23COC(=O)C2=CC(O)CC3C1(C)CCC1=CC(=O)OC1O (stereo not drawn)
inactive: all assays above

CC1CCC2C(C(=O)O)=CC3C(O)C(C)(C)CC123 (stereo not drawn)
inactive: all assays above

COC(=O)C1C(c2ccc(O)cc2)C(C(=O)OC)C1c1ccc(O)cc1 (stereo not drawn)
inactive: all assays above

COc1c(OC2OC(CO)C(O)C(O)C2O)ccc(O)c1C(=O)OCc1ccccc1O[C@@H]1O[C@H](CO)[C@@H](O)[C@H](O)[C@H]1O (stereo partly drawn)
inactive: all assays above

C=CC(C)(O)CO[C@@H]1O[C@H](CO)[C@@H](O)[C@H](O)[C@H]1O (stereo partly drawn)
inactive: all assays above

CC(=O)c1c(O)cc2c(c1C)C(=O)CC(O)C2 (stereo not drawn)
inactive: all assays above

COC1=Cc2c(nc3n(c2=O)C(C)C(=O)NC3(O)C(C)C)OC=C1 (stereo not drawn)
inactive: all assays above

CC(O)(CC(=O)O)CC(=O)O[C@@H]1[C@@H](O)[C@H](OCCc2ccccc2)O[C@H](CO)[C@H]1O (stereo partly drawn)
inactive: all assays above

COc1cc(C2Oc3c(O)cc(CCCO)cc3C2CO)ccc1O[C@H]1O[C@H](C)[C@@H](O)[C@H](O)[C@@H]1O (stereo partly drawn)
inactive: all assays above

CC(/C=C/[C@]1(O)[C@@]2(C)CO[C@@]1(C)C[C@@H](O)C2)=C\C(=O)O[C@@H]1O[C@H](CO)[C@@H](O)[C@H](O)[C@H]1O
inactive: all assays above

C[C@@H](OC(=O)/C=C/c1ccc(O)cc1)C1=C[C@]2(C=C[C@@H]3C(C(=O)O)=CO[C@@H](O[C@@H]4O[C@H](CO[C@@H]5O[C@H](CO)[C@@H](O)[C@H](O)[C@H]5O)[C@@H](O)[C@H](O)[C@H]4O)[C@@H]32)OC1=O
inactive: all assays above

C=C1[C@@H]2[C@H]3OC(=O)C(=C)[C@@H]3CC[C@@](C)(O)[C@@H]2C[C@@H]1O[C@@H]1O[C@H](CO)[C@@H](O)[C@H](O)[C@H]1O
inactive: all assays above

CC1(CCC(=O)O)C(=O)C=CC23CC4CC(OC4(C)C2O)C13 (stereo not drawn)
inactive: all assays above
